This is a sample that favours compounds with a hit; in the whole collection about 28% have one here.
CYP2C19 activ: human CYP2C19 activators, primary screen, biochemical, luminescence; 96,000 tested, under 10 active; activation factor at 5 µM; Cytochrome P450 2C19 (Homo sapiens), P33261; recombinant CYP2C19, luciferin-H EGE luminescence; hits give high values; 0 = fully inhibited enzyme, 1 = untreated enzyme;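 active = activation factor of at least 2 at 5 µM in the primary screen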;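 note: 0 = wells with 2.5 mM tranylcypromine and 1 = vehicle-only wells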
CYP2C19 inhib: blockers of cytochrome P450 2C19 activity – biochemical, luminescence, ADME assay, primary screen; P33261; inhibition, % at 5 µM; CYP2C19 Supersomes, luciferin-H EGE luminescence, 30 min; 96,000 tested, 21% active;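 active = CYP2C19 inhibition above a set limit at 5 µM in the primary screen, cut at about 50% in these data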;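 note: plate controls were negative control wells for no effect and 2.5 mM tranylcypromine positive control for full effect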
Mac1 fbg inh: inhibitors of CD11b/CD18 adhesion to fibrinogen, primary screen, K562 cells, luminescence | inhibition, % at 10 µM | AID 1497, 2009 | ATPlite luminescence; Mn2+ added to activate the integrin | Integrin beta-2 (Homo sapiens) + Integrin alpha-M (Homo sapiens), P05107+P11215 | 93,000 tested, 0.54% active;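 active = primary inhibition of 50% or more at 10 µM, then 40% or more on retest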
CYP2C9 activ: human CYP2C9 activators, primary screen, biochemical, luminescence | activation factor at 5 µM | Cytochrome P450 2C9 (Homo sapiens), P11712 | recombinant CYP2C9, luciferin-H conversion; hits give high values; factor 1 = untreated enzyme, 0 = blocked | 96,000 tested, 1.4% active;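 active = activation factor of 2 or more for CYP2C9 at a 5 µM dose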;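 note: 0 = sulfaphenazole-blocked wells and 1 = vehicle-only wells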
Target sequence (P11712 whole entry, looked up): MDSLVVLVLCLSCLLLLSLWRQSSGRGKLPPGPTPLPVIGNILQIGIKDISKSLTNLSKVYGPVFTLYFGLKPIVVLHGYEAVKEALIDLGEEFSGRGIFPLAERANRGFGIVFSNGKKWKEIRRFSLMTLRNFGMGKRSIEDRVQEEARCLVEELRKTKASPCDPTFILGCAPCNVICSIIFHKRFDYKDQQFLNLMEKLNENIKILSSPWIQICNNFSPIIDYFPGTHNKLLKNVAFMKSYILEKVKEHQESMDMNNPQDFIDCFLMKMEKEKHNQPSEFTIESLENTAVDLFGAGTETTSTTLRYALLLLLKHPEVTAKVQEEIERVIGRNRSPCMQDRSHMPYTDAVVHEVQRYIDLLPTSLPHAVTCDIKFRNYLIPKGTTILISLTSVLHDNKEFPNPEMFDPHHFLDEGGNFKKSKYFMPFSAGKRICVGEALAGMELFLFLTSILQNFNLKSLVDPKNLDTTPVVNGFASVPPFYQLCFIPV
CYP2C9 inh: blockers of cytochrome P450 2C9 activity – biochemical, luminescence, ADME assay, primary screen. P11712. CYP2C9 Supersomes, luciferin-H conversion. inhibition, % at 5 µM. 96,000 tested, 20% active;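 active = blocking of liver enzyme CYP2C9 beyond about 50% at 5 µM, limit read from the data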
CD11b adhes enh: enhancers of CD11b/CD18 adhesion to fibrinogen, primary screen, K562 cells, luminescence. Integrin beta-2 (Homo sapiens) + Integrin alpha-M (Homo sapiens), P05107+P11215. ATPlite luminescence. activation, % at 10 µM. 93,000 tested, 0.07% active;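 active = 10 µM primary screen giving 50% or more activity, confirmed by 40% or more on retest at that dose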
* = called active by the depositor; / = no result given.

SMILES	CYP2C19 activ	CYP2C19 inhib	Mac1 fbg inh	CYP2C9 activ	CYP2C9 inh	CD11b adhes enh
CCOc1ccccc1N1CSC2=C(C#N)C(c3c(OC)ccc4ccccc34)CC(=O)N2C1 (configuration not stated)	0.2	75*	-1	0	100*	25
CCOc1ccccc1OCCCC(=O)N1CCN(S(=O)(=O)c2cccc(F)c2)CC1	0.3	75*	-16	0.6	36	0
O=C(COC(=O)CCCc1c[nH]c2ccccc12)Nc1ccc2c(c1)OCO2	0.3	73*	27	0.8	22	-3
O=C1c2ccccc2-c2cccc(NS(=O)(=O)c3ccc(C(F)(F)F)cc3)c21	1	2	104	0.1	88*	-12
Cc1ccc(CN2C(=O)CCC2C(=O)NCc2cccnc2)cc1 (configuration not stated)	0.8	19	/	1	3	/
O=C(NCc1cccnc1)c1ccc(COc2ccc3c(c2)CCC3)o1	0	99*	/	0.3	67*	/
CN(C)[C@H]1N(C(=O)c2ccc(Br)cc2)N=C2c3ccccc3S(=O)(=O)N21	0.6	45	12	0.4	57*	-2
CN(c1ccccc1)S(=O)(=O)c1ccc(C(=O)NCC2CCCO2)cc1 (configuration not stated)	0.9	8	-4	0.6	37	-1
COc1ccccc1-n1c(SCC(=O)N2CCc3ccccc32)nc2c(c1=O)SCC2	1.1	-5	5	0.8	20	-6
COC(=O)c1cc(CSc2nnc(-c3ccccc3)c(-c3ccccc3)n2)oc1C	0.9	12	28	0.5	53*	-3
CCn1c(CCNC(=O)c2ccccc2Cl)n[nH]c1=S	1	2	-18	0.9	8	2
C=CCNC(=O)CN(c1ccccc1OCC)S(=O)(=O)c1ccc(C)cc1	0.3	66*	-14	0.3	68*	4
CC(=O)Nc1cccc(N(C)S(C)(=O)=O)c1	1.1	-13	0	0.8	20	0
Oc1ccc(N2CCN(C(c3ccncc3)c3nnnn3C3CCCC3)CC2)cc1 (configuration not stated)	0.5	52*	0	0.5	48	5
CCC(=O)Nc1nnc(CSCc2ccc(F)cc2)s1	0.7	35	-36	0.9	6	-4
O=C(c1cccc(F)c1)N1CCN(C(=O)c2nn3cccnc3c2Cl)CC1	0.4	58*	-6	0.9	14	-1
Cc1ccc(S(=O)(=O)NC(CC(C)C)C(=O)Oc2ccc3c4c(c(=O)oc3c2)CCC4)cc1 (configuration not stated)	0.7	31	/	0.8	24	/
COc1cccc(CNS(=O)(=O)c2cn(C)cn2)c1	0.8	18	-11	0.9	5	1
Cc1ccc2nc(C(=O)O)c(C(=O)O)nc2c1	1	-2	-6	1	2	-4
Cc1cc(C)cc(OCC(=O)N2CCCCCC2)c1	0.5	54*	-29	1.2	-16	4
CCOc1ccc(NC(=O)N[C@@H](CCSC)C(=O)OC)cc1	1.2	-18	-1	1.1	-13	-4
CN(Cc1ccccc1)C(=O)COC(=O)c1ccc(Cl)c(N)c1	/	/	12	/	/	5
CCOC(=O)N1CCN(S(=O)(=O)c2ccc(C)cc2)C1c1ccc(OC)cc1 (configuration not stated)	0.3	74*	5	1.2	-16	-6
Cc1ccc(-c2nc(N/N=C/c3ccncc3)c3ccccc3n2)cc1	0	98*	103*	0.1	94*	-9
CCOc1ccccc1C(=O)OCC(=O)Nc1ncc(C(F)(F)F)cc1Cl	0.1	93*	-36	0.7	29	9
SMILES	CYP2C19 activ	CYP2C19 inhib	Mac1 fbg inh	CYP2C9 activ	CYP2C9 inh	CD11b adhes enh
CCOC(=O)N1CCN(C(=O)C2CCCN(S(=O)(=O)c3ccccc3)C2)CC1 (configuration not stated)	0.9	10	6	0.8	24	-1
CCN1CCN(c2cc(=O)n(-c3cc(Cl)ccc3C)c(=O)[nH]2)CC1	0.8	20	3	0.4	60*	0
O=C(Cn1c(=O)n(Cc2ccco2)c(=O)c2cc(Cl)ccc21)NCC1CCCO1 (configuration not stated)	0.7	26	44	0.9	7	5
Cc1cc(C)nc(N(C#N)Cc2ccccc2)n1	0.9	6	-6	2*	-103	-3
CCOc1ccc(C(C)=O)cc1Cn1nc(C(=O)O)c2ccccc2c1=O	1	2	-6	0.9	5	-6
COc1cccc(C2=NOC(C(=O)Nc3cc(C)nn3-c3ccccc3)C2)c1OC (configuration not stated)	0.8	16	8	1.1	-14	-4
COC(=O)C1CCN(S(=O)(=O)c2ccc(OC)cc2)CC1	0.1	89*	0	1.3	-33	0
COc1cc(-c2nnc(COC(=O)c3cc(C)nc4ccc(C)cc34)o2)cc(OC)c1OC	0.1	90*	-22	0.1	88*	18
CC(c1ccccc1)C(CC(=O)O)C(=O)NC1CCCCC1 (configuration not stated)	0.9	7	2	1.3	-26	0
Clc1cc(Br)ccc1OCCn1ccnc1	0	96*	-9	0.1	93*	-2
O=C(CCCN1C(=O)CSc2ncccc21)N1CCN(Cc2ccccc2)CC1	0.8	18	-2	0.8	19	-2
COc1ccc(CCNC(=O)c2[nH]c(C)c(C(C)=O)c2C)cc1	0.5	50*	7	0.3	73*	-2
COc1ccc2oc(=O)c(-c3nnc(NCc4ccco4)s3)cc2c1	0.9	10	-6	0.7	30	73
COc1ccc(C(=O)NCCc2nnc(SCc3nc4ccccc4c(=O)[nH]3)n2C)cc1	1.1	-6	-4	0.2	84*	0
CNc1nc(C)cc(C)c1S(=O)(=O)c1ccc(C)cc1	0.2	82*	/	3.6*	-261	/
O=C(c1cnn2ccccc12)N1CCN(C2CCCCC2)CC1	0.5	50	-4	1.1	-5	1
CCc1nc2ccccc2n1Cc1ccccc1OC	0	96*	19	0.3	65*	-1
Cc1csc(NC(=O)CSc2nnc(-c3ccccc3)o2)n1	0.8	24	-42	0.9	13	-4
O=C(CN1c2ccccc2Sc2ccccc21)NNC(=S)Nc1ccc(Cl)cc1Cl	1	-1	/	0.2	80*	/
